Hit rate of the full screen: of about 4,100 compounds, about 1,600 (39%) were called active. Another 25% or so got no clear call; they are omitted. Calls follow the shape of the dose curve; as a rule, active = well fitted inhibition curve with a large enough effect; inconclusive = small, poorly fitted or top-dose-only effect; inactive = no such curve, though single readings can be large or run the other way. Some of the results follow.
Potency is read from the fitted curve at half-maximal effect.

A short description of this assay: qHTS Validation assay for Inhibitors of Plasmodium falciparum Dd2 growth in vitro. Also: nearly all actives have a fitted effect of over 70% in size. The settings on record: P. falciparum Dd2 in RBCs, SYBR Green growth, 72 h; series mostly up to 28.7 µM. The essentials:
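P. falciparum Dd2-infected red blood cells (2.5% hematocrit, 0.3% parasitemia) grown 72 h at 37 °C under 5% O2 with compounds in a titration, 29 uM to 0.5 nM final. Growth read as SYBR Green-1 fluorescence after ~16 h lysis; artesunate 300 nM as positive control.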
Take `Cn1cccc1CN1C[C@@H](COc2ccncc2)[C@H](c2ccccn2)C1`: the Potency was 13.3 µM (active).

With `Cc1nn2c(c1-c1ccccc1-c1ccccc1)N(Cc1cccc(O)c1)CCC2`, the Potency is 4.85 µM (active).

As for `Oc1ccc(-c2ccc(-c3nc(CCc4ccccc4)no3)cn2)cc1`, the Potency entry is “inactive”.

In the case of `CCCC(=O)Nc1sc2c(c1C(=O)Nc1ccccn1)CCCC2`, the Potency result is “inactive”.

`CN(Cc1ccc(C2CC(=O)Nc3n[nH]c(C4CCC4)c32)o1)S(C)(=O)=O` (stereo not drawn): the Potency entry is “inactive”.

Regarding `CCCN1CCN(C(=O)c2cc3c(s2)CCN(C(=O)c2ccc(F)cc2)C3)CC1`, the Potency result is “inactive”.

`CCOC(=O)c1nnn(-c2nonc2N)c1-c1ccc(Cl)cc1`: the Potency was 5.31 µM (active).

Consider `N#CC(=C1CCCC1)c1nc(-c2ccccc2O)cs1`, for which the Potency is 9.44 µM (active).

Take `c1ccc(Oc2ccc(Nc3cnc4ccc(N5CCOCC5)nn34)cc2)cc1`: the Potency was 7.69 µM (active).

Consider `Nc1nonc1-n1nnc(C(=O)N/N=C/c2cccs2)c1-c1ccc2c(c1)OCO2`, for which the Potency is 1.68 µM (active).

On to `Cc1cccnc1NC(=O)COc1ccc2oc3c(c2c1)CCCC3`, for which the Potency result is “inactive”.

For the compound `CCC(=O)N/C(N)=N/c1nc(C)c2cc(C)c(C)cc2n1`, the Potency is 9.44 µM (active).

Take `CCOc1ccccc1C(=O)Nc1nc2c(s1)CC(C)CC2` (stereo not drawn): the Potency entry is “inactive”.

Regarding `COc1cccc(-c2cc(C(=O)NCC34CCC=C3N(C)C(=O)CC4)[nH]n2)c1` (stereo not drawn), the Potency result is “inactive”.

`COc1ccc(CCN2CCC(Nc3nc4ccccc4n3Cc3ccc(F)cc3)CC2)cc1`: the Potency was 2.37 µM (active).

In the case of `CCCCCCCNC(=O)C1(CC2CC(c3cccc(Br)c3)=NO2)CCN(C(=O)c2cc(OCC)c(OCC)c(OCC)c2)CC1` (stereo not drawn), the Potency is 10.6 µM (active).

On to `CCC(=O)N1CCN(C2CCN(Cc3ccccn3)C2=O)CC1` (stereo not drawn), for which the Potency result is “inactive”.

In the case of `Cc1nn(CCCC(=O)Nc2ccccc2C(F)(F)F)c(=O)c2nn(-c3ccccc3)c(C)c12`, the Potency result is “inactive”.

Regarding `Cc1cc(Nc2cccc(C(F)(F)F)c2)nc2ccc(NC(=O)c3cncc(Br)c3)cc12`, the Potency was 2.37 µM (active).

`Nc1nc(N)c2cc(Sc3ccc4ccccc4c3)ccc2n1`: the Potency was 1.33 µM (active).

On to `CCN1CCN(Cc2ccc(NC(=O)c3cc(NC(=O)c4nccnc4N)cc(OC)c3)cc2C(F)(F)F)CC1`, for which the Potency was 4.73 µM (active).

For `O=C(NCCN1CCCC1)C1CN(S(=O)(=O)c2cccs2)CC12CCCCC2` (stereo not drawn), the Potency is 13.3 µM (active).

Consider `O=C1CN(Cc2ccc(-c3ccccc3)cc2)CCN1c1cc(Cl)ncn1`, for which the Potency entry is “inactive”.

Regarding `COc1ccc(C(=O)N2CCN(C(=O)C3CCCCC3)C[C@@H]2C(=O)N[C@H]2CCCNC2=O)cc1`, the Potency entry is “inactive”.

For `O=C(Nc1ccc2c(N3CCCCC3)ncnc2c1)c1cc(F)cc(F)c1`, the Potency was 1.88 µM (active).

With `COCCNc1ncccc1-c1noc([C@@H]2CCCN2Cc2ccccn2)n1`, the Potency was 7.69 µM (active).

As for `CC(C)[C@@H]1CN(C(=O)CCn2ccc(=O)[nH]c2=O)C[C@H]1NS(C)(=O)=O`, the Potency result was “inactive”.

As to `COc1cccc(NC(=O)CCc2c(C)nc3c4cccnc4nn3c2C)c1`, the Potency entry is “inactive”.

For `Cc1noc(-c2cccc(OC3CN(S(=O)(=O)c4cn(C)cn4)C3)c2)n1`, the Potency entry was “inactive”.

For `CCOC(=O)c1nnn(-c2nonc2N)c1-c1ccc(Br)cc1`, the Potency is 2.66 µM (active).

Consider `CCCN1CCc2[nH]cnc2C12CCN(C(=O)c1ccc(CSC)o1)CC2`, for which the Potency entry is “inactive”.

On to `CC(C)(C)n1nnnc1C(c1cccnc1)N(Cc1ccccc1)Cc1ccco1` (stereo not drawn), for which the Potency is 5.31 µM (active).

For `Cc1ccc(NC(=O)c2cnc(-c3ccccc3)nc2-c2ccncc2)c(Br)c1`, the Potency is 9.44 µM (active).

As to `Cc1ccccc1Nc1nc(-c2cccnc2)cs1`, the Potency was 9.44 µM (active).

`Cn1c(=O)c2ccnn2c2ccc(C(=O)NCCN3CCC(N4CCCCC4)CC3)cc21`: the Potency result is “inactive”.

Take `COc1ccc(C(=O)N2CCC(Cc3nc(-c4cccnc4)n[nH]3)C2)cc1F` (stereo not drawn): the Potency result was “inactive”.

Consider `COC(=O)c1ccc(NC(=O)Nc2cccc(F)c2)cc1`, for which the Potency entry was “inactive”.

Regarding `COc1ccc(-c2cnc3[nH]cc(CC(=O)NCc4cccnc4)c3c2)cn1`, the Potency was 6.85 µM (active).

Turning to `COC(=O)c1c(NC(=O)/C(C#N)=C/c2ccc(OC)cc2)sc2c1CCC2`, the Potency entry is “inactive”.

Take `CCN(CC(O)c1cccc(O)c1)C(=O)C12CC3CC(CC(C3)C1)C2` (stereo not drawn): the Potency is 4.73 µM (active).

On to `Cc1ccccc1OCCSc1nc2ccc(NC(=O)c3ccccc3)cc2s1`, for which the Potency is 15 µM (active).

Regarding `Cc1cc(Nc2cc(Cl)cc(Cl)c2)nc(N)n1`, the Potency is 6.68 µM (active).

`Cc1noc(C)c1COC(=O)/C=C/c1ccc(Cl)cc1`: the Potency result was “inactive”.

Regarding `CC(=O)Nc1ccc(S(=O)(=O)N2CCC(n3c(C)nc4cccnc43)CC2)cc1`, the Potency entry is “inactive”.

For `Oc1ccccc1CN[C@H]1[C@H](O)[C@@H](N2CCC(Cc3ccccc3)CC2)[C@@H]2OC[C@H]1O2`, the Potency is 3.44 µM (active).

For `CC(=O)Nc1ccc(NC(=O)c2c(C)oc3ccn(Cc4ccc(F)cc4)c(=O)c23)cc1`, the Potency is 10.6 µM (active).

Consider `CCC(C)(C)n1nnnc1C(c1cc2cccc(C)c2[nH]c1=O)N1CCN(C(=O)c2ccco2)CC1` (stereo not drawn), for which the Potency is 6.68 µM (active).

`COc1cccc(NC(=O)CN(C)C(=O)c2ccc(-c3cccc(C(F)(F)F)c3)o2)c1`: the Potency was 0.596 µM (active).

On to `CCOC(=O)c1ccc(Nc2nc3nonc3nc2Nc2cccc(C)c2C)cc1`, for which the Potency is 8.41 µM (active).

Take `COc1ccc(-c2noc(-c3cccn3CC(=O)NC(C)C)n2)cc1F`: the Potency entry was “inactive”.

For the compound `COc1ccc(CN2CCCCCNC(=O)CC2c2ccccc2)cc1Cn1ccnc1` (stereo not drawn), the Potency was 9.44 µM (active).

As to `COc1ccc(-n2c(-c3ccc(Br)cc3)c[n+]3c2CCc2ccccc2-3)cc1`, the Potency is 4.22 µM (active).

`CCC(O)(CC)C(=O)NN(C(=O)Nc1csc2c1CCCC2)c1ccccc1`: the Potency was 2.99 µM (active).

For `CCOC(=O)c1nnn(-c2nonc2N)c1-c1ccc(OC)cc1`, the Potency is 5.31 µM (active).

In the case of `Cc1ccc(CN2CCc3oc(C)c(C(=O)N(C)CC(=O)N4CCCC4)c3C2)cc1`, the Potency result is “inactive”.

Regarding `CC1CCN(c2ccc(C(=O)NCc3ccco3)cc2[N+](=O)[O-])CC1`, the Potency was 6.68 µM (active).

As for `Oc1ccc(-c2nc(C3CC3)nc3c2CN(CC2CCCCC2)CC3)cc1`, the Potency was 6.68 µM (active).

Turning to `Cc1ccc(Oc2c(CCC(=O)NC(C)C)c(C)nn2-c2ccccc2)cc1`, the Potency entry was “inactive”.

Consider `COc1ccccc1CN1CCOCC2(C1)CN([S+](=O)([O-])c1ccccc1)C2`, for which the Potency is 12.2 µM (active).

`Cc1ccsc1CN1CC(Oc2ccccc2C(=O)NC2CC2)C1`: the Potency entry was “inactive”.

For the compound `O=C(c1cccc(O)c1)N1CC=C(c2cnc3cnc(-c4ccccc4)cn23)CC1`, the Potency is 9.68 µM (active).

On to `CC(=O)N1CCc2cc(S(=O)(=O)NC(Cc3ccccc3)C(=O)Nc3cc(C)cc(C)c3)ccc21` (stereo not drawn), for which the Potency result is “inactive”.

For `CC1CC(C)CN(C(=O)CNC(=O)c2sc3ccccc3c2Cl)C1` (stereo not drawn), the Potency entry is “inactive”.

Turning to `CCOC(=O)c1ccc(Nc2nc(N)c3cc(OC)c(OC)cc3n2)cc1`, the Potency was 1.88 µM (active).

With `O=C(c1cccs1)N1CCC(O)(c2ccccc2)[C@H](N2CCCC2)C1` (stereo partly drawn), the Potency is 9.44 µM (active).

Take `Cc1ccc(-c2cc3c(=O)n(CCNC(=O)c4cccnc4)ccn3n2)c(C)c1`: the Potency result was “inactive”.

`O=C(Nc1ccc(Br)cc1F)c1cc(S(=O)(=O)NC2CCCC2)ccc1F`: the Potency entry is “inactive”.

`CN1CCc2c(sc3c2C(=O)NC(c2ccc(C(C)(C)C)cc2)N3)C1` (stereo not drawn): the Potency result was “inactive”.

For `CC(=O)SC1CC(=O)N(c2c(C)cccc2C)C1=O` (stereo not drawn), the Potency result was “inactive”.

With `CCNC(=O)N1CCCCCC1CN1CCc2ccccc2C1` (stereo not drawn), the Potency result was “inactive”.

Consider `Nc1ccc2oc(-c3ccc4nc[nH]c4c3)nc2c1`, for which the Potency was 13.3 µM (active).

As for `Cc1cnc(C(=O)N[C@@H]2CCC[C@@H]2C(=O)NCc2ccc3c(c2)OCO3)cn1`, the Potency result was “inactive”.

In the case of `COc1ccc(-c2ccc3c(n2)CN(Cc2csc(C)n2)C(=O)CO3)cc1F`, the Potency entry was “inactive”.

On to `O=C(NC[C@H]1O[C@@H](CO)[C@@H](O)[C@H]1N1CCN(c2cccc(C(F)(F)F)c2)CC1)c1cccs1`, for which the Potency entry was “inactive”.

Turning to `O=C1[C@H]2CN(Cc3cc(F)ccc3F)C[C@H]2C(=O)N1Cc1ccc2c(c1)OCO2`, the Potency entry is “inactive”.

For the compound `COc1cccc(NC(=O)Cn2cccc2-c2nc(-c3ccc(OC)c(F)c3)no2)c1`, the Potency was 6.68 µM (active).

Consider `Cc1ccc(S(=O)(=O)c2nc(S(=O)(=O)c3ccccc3)sc2NCCCOC(C)C)cc1`, for which the Potency was 0.596 µM (active).

`Cc1cc(C)cc(N(CC(=O)NCc2ccc3c(c2)OCO3)C(=O)CCC(=O)Nc2ccccn2)c1`: the Potency was 4.22 µM (active).

For `CC(C)(C)n1[nH]c2c3c(ccc2c1=O)C(=O)c1ccccc1C3=O`, the Potency is 4.73 µM (active).

Consider `Cc1ccc(Nc2nnc(SCC(=O)c3ccc(O)cc3O)s2)cc1`, for which the Potency entry was “inactive”.

As to `Cc1ccc(Cn2nnc(C(=O)Nc3ccc(F)c(F)c3)c2N)cc1`, the Potency entry is “inactive”.

For `Cc1ccc2nc(-c3sc4nc(C)ccc4c3N)[nH]c2c1`, the Potency entry is “inactive”.

For `CC1(C)Cc2c(c(N3CCOCC3)nc3snc(Br)c23)CO1`, the Potency is 0.299 µM (active).

For the compound `CCN1CCN(Cc2c(O)ccc3c(=O)c(Oc4ccccc4C(C)C)c(C(F)(F)F)oc23)CC1`, the Potency is 0.596 µM (active).

For the compound `CC(C)c1ccc(CC(=O)N2CCCc3ncc(C(=O)Nc4cccnc4)cc32)cc1`, the Potency was 0.863 µM (active).

Turning to `COc1ccc(-c2noc(-c3cccn3CC(=O)Nc3ccccc3)n2)cc1F`, the Potency was 2.37 µM (active).

Turning to `Cc1cccc2cc(CN(Cc3ccco3)C(c3nnnn3CCc3ccccc3)C(C)C)c(=O)[nH]c12` (stereo not drawn), the Potency is 10.6 µM (active).

With `Cc1nn2c(c1-c1ccccc1-c1ccccc1)N(CC1CC1)CCC2`, the Potency was 0.968 µM (active).

Take `CC(C(=O)N1CCCC1)N1CCN(S(=O)(=O)c2ccc(C(C)(C)C)cc2)CC1` (stereo not drawn): the Potency is 3.35 µM (active).

In the case of `CCCSc1ccc([C@H]2N[C@@](Cc3ccccc3)(C(=O)OC)[C@H]3C(=O)N(CC)C(=O)[C@@H]23)cc1`, the Potency is 5.31 µM (active).

As for `CCN1c2cc(C(=O)Nc3cc(C)cc(C)c3)ccc2C(=O)N2CCCC21` (stereo not drawn), the Potency result is “inactive”.

On to `CCOC(=O)c1nnn(-c2nonc2N)c1-c1ccc(C)cc1`, for which the Potency is 5.31 µM (active).

For `Cc1ccc(Sc2ccc(NC(=O)CCl)cc2)cc1C`, the Potency was 9.44 µM (active).

Source of the values: PubChem BioAssay AID1347416 (National Center for Advancing Translational Sciences (NCATS), 2020).
